The source of these data is PubChem BioAssay (NCATS).

A short description of assay [1]: Cellular Toxicity (caspase-3) HepG2 (AID 654).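 Further: cells exposed to compound for 16 hours before reading; 0% = DMSO alone and 100% = caspase signal from 100 µM tamoxifen.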 The gist of the method: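 Luminescent Caspase-Glo 3/7 readout after 16 hr compound exposure of human hepatocellular carcinoma HepG2 cells at 37 °C; qHTS concentration-response, normalized DMSO = 0%, 100 uM tamoxifen = 100%; AC50 by standard Hill equation.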
A short description of assay [2]: Cellular Toxicity (caspase-3) Jurkat (AID 655).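 Further: cells exposed to compound for 16 h at 37 °C before reading.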 Summed up:
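Jurkat cells (5000/well) in complete medium were treated with compounds for 16 hr at 37 °C, then Caspase-Glo 3/7 luminescence was read after 20 min at room temperature. Data normalized to DMSO (basal) and 100 uM tamoxifen (100%); AC50 from Hill fit.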

Assay [3] can be described thus: Cellular Toxicity (caspase-3) HUV-EC-C (AID 656).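 Further: 0% = DMSO basal and 100% = 100 µM tamoxifen.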 The gist of the method: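 HUV-EC-C endothelial cells, 1000/well, were pre-incubated 5 hr at 37°C, then exposed to compounds for 16 hr at 37°C. Caspase-Glo 3/7 luminescence was read after 20 min at room temperature. AC50 came from Hill fits, normalized to DMSO and 100 uM tamoxifen.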
The nature of assay [4]: Cellular Toxicity (caspase-3) SHSY5Y (AID 657). Summed up:
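SH-SY5Y human neuroblastoma cells (1500/well) were treated with compounds for 16 h at 37 °C, then Caspase-Glo 3/7 luminescence was read after 1 h at room temperature. Data normalized to DMSO and 10 uM staurosporine; AC50 from Hill fits.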

Assay [5] is described as follows: Cellular Toxicity (caspase-3) BJ (AID 658).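 Further: 0% = DMSO basal and 100% = 10 µM staurosporine.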 Summed up:
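qHTS, BJ fibroblasts, 1000 cells/well; 5 hr preincubation, 16 hr compound, 37 °C; Caspase-Glo 3/7 reagent, 1 hr RT; luminescence. DMSO = 0%, 10 uM staurosporine = 100%. Hill-equation AC50.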

The nature of assay [6]: Cellular Toxicity (caspase-3) MRC-5 (AID 659).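 Further: 0% = DMSO basal and 100% = 10 µM staurosporine.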 The gist of the method:
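MRC-5 fibroblasts, 1500/well; 16 h cpd, 37 °C; Caspase-Glo 3/7, 1 h RT; lumi read. Norm: DMSO = 0%, 10 uM staurosporine = 100%. Hill-fit AC50 from qHTS conc-response.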

A short description of assay [7]: Cellular Toxicity (caspase-3) SK-N-SH (AID 661).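 Further: 0% = DMSO basal and 100% = 10 µM staurosporine.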 The gist of the method:
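Luminescent Caspase-Glo 3/7 read-out after 16 hr compound exposure of SK-N-SH neuroblastoma cells at 37 °C. Signal increase normalized to DMSO (basal) and 10 uM staurosporine (100%); AC50 from Hill equation fits of qHTS concentration-response data.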

Assay [8] in a line: Cellular Toxicity (caspase-3) H-4-II-E (AID 663).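 Further: cells exposed to compound for 16 hr before readout; 0% = DMSO basal and 100% = 100 µM tamoxifen.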 Summed up:
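H-4-II-E rat hepatoma, 1500 cells/well, 5 hr settle at 37 °C; compound 16 hr, 37 °C, complete medium; Caspase-Glo 3/7, 20 min RT; luminescence. DMSO = 0%, 100 uM tamoxifen = 100%; Hill-equation AC50.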

The nature of assay [9]: Cellular Toxicity (caspase-3) Hek293 (AID 664).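 Further: cells exposed to compound for 16 h at 37 °C before readout.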 Summed up:
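Luminescent Caspase-Glo 3/7 readout (aminoluciferin release) in HEK293 cells after 16 h compound treatment, 37 °C. Normalization: DMSO = basal, 100 uM tamoxifen = 100% stimulation. Concentration-response fitted with standard Hill equation for AC50.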

Assay [10] in a line: Cellular Toxicity (caspase-3) N2a (AID 665).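 Further: compound exposure lasted 16 h at 37 °C before readout.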 Summed up: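 Luminescent Caspase-Glo 3/7 readout in N2a mouse neuroblastoma cells after 16 h compound exposure at 37 °C. Signal scaled to DMSO (basal) and 10 uM staurosporine (100%). Concentration-response fitted with Hill equation for AC50.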
Assay [11] can be described thus: Cellular Toxicity (caspase-3) NIH 3T3 (AID 666).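 Further: 0% = DMSO basal and 100% = 100 µM tamoxifen stimulation.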 The gist of the method:
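NIH 3T3, 1000 cells/well, 5 hr settle then 16 hr compound at 37°C; Caspase-Glo 3/7, 20 min RT, luminescence. DMSO = basal, 100 uM tamoxifen = 100%. Hill-equation AC50, qHTS.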

Assay [12] in a line: Cellular Toxicity (caspase-3) Renal Proximal Tubule (AID 667).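 Further: cells exposed to compound for 16 hours at 37 °C before detection; 0% = DMSO basal and 100% = 10 µM staurosporine.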 The gist of the method: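 Primary rat proximal tubule cells, 1000/well, 5 h plating at 37 °C, then compound 16 h at 37 °C. Caspase-Glo 3/7 reagent, 1 h RT, luminescence. Normalized to DMSO (basal) and 10 uM staurosporine (100%); Hill-fit AC50.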
Assay [13] in a line: qHTS assay for small molecule agonists of retinoid X receptor alpha signaling (AID 588544; calls by dose curve;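 on activation: 0% = DMSO basal wells and 100% = reference agonist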). Particulars: HEK293T RXRa-UAS-bla, beta-lactamase reporter, 18 h; 530 nm emission.
Assay [14] addresses Retinoic acid receptor RXR-alpha (Homo sapiens) (UniProt P19793). Described as above.
Assay [15] is described as follows: qHTS assay for small molecule antagonists of retinoid X receptor alpha signaling (AID 588546; active means well fitted inhibition curve with a large enough effect in the signal ratio, with a control signal flat, not every such curve was filed as active; the % refers to the signal ratio;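 further: cells stimulated with 9-cis-retinoic acid as agonist; on the % scale 0 is the no-effect control and ±100 the full control effect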). Particulars: HEK293T RXRa-UAS-bla, beta-lactamase ratio, antagonist mode; measured here: W530 green channel, cytotoxicity proxy. Summed up: (§1)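 Beta-lactamase reporter inhibition, read as CCF4 fluorescence ratio (ex 405, em 460/530 nm) after 2 h at RT. HEK293T UAS-bla cells, 2500/well, were stimulated with 9-cis-RA at 500 or 100 nM final alongside test compound for 18 h at 37 C.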

Assay [16] concerns the target Retinoic acid receptor RXR-alpha (Homo sapiens) (UniProt P19793). The description is as above. Particulars: HEK293T RXRa-UAS-bla, beta-lactamase ratio, antagonist mode. Summed up: as §1
Assay [17] deals with Thyroid hormone receptor beta (Homo sapiens) (UniProt P10828). The assay can be described thus: qHTS assay for small molecule antagonists of thyroid hormone receptor beta signaling (AID 588547; active means well fitted inhibition curve with a large enough effect in the signal ratio, with a control signal flat, not every such curve was filed as active; the % refers to the signal ratio;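 further: cells stimulated with 0.4 nM T3 agonist during compound exposure; series mostly up to about 77 µM; on the % scale 0 is the no-effect control and ±100 the full control effect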). Conditions: TR-UAS-bla HEK293, beta-lactamase ratio, antagonist mode, 18 h. The gist of the method: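 TR-UAS-bla GripTite HEK293 cells in 2% charcoal/dextran FBS medium; compounds 0.59 nM to 92 uM with T3 at 0.4nM final, 18 h at 37 C. Beta-lactamase read by CCF4 fluorescence (460/530 nm); Hill fits gave IC50 and efficacy.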

The target of assay [18] is Voltage-gated inwardly rectifying potassium channel KCNH2 (Homo sapiens) (UniProt Q12809). The assay can be described thus: qHTS Assay for Small Molecule Inhibitors of the Human hERG Channel Activity (AID 588834).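 Further: top concentration of the series differs between compounds; on the % scale 0 is the no-effect control and ±100 the full control effect; lower thallium flux fluorescence means stronger hERG block; nearly all actives have a fitted effect of over 50% in size.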 Summed up: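 In hERG-transduced U2OS cells, dye-loaded for 1 hr at room temperature in dark, test compounds incubated 10 min at 37 °C before thallium stimulation. AC50 values derived by Hill modelling of concentration-response.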

Assay [19] in a line: qHTS assay for small molecule agonists of the antioxidant response element (ARE) signaling pathway (AID 651741; active means well fitted activation curve with a large enough effect in the signal ratio; the % refers to the signal ratio; further: % of control where 0% means no effect). The gist of the method: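 HepG2 ARE-bla reporter cells, 2,000/well; 5 h settle at 37 C/5% CO2; compound pin transfer (23 nL, DMSO); 16 h at 37 C; LiveBLAzer B/G FRET substrate, 2 h RT; fluorescence intensity read.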
Assay [20] deals with Nuclear receptor ROR-gamma (Homo sapiens) (UniProt P51449). In words: qHTS assay for small molecule antagonists of the retinoid-related orphan receptor gamma (ROR-gamma) signaling pathway (AID 651802).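 Further: CHO cells with doxycycline-induced ROR-gamma expression; luciferase reporter luminescence driven by ROR response element; series mostly up to about 92 µM; on the % scale 0 is the no-effect control and ±100 the full control effect; nearly all actives have a fitted effect of over 60% in size.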 Summed up:
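Luciferase read-out: ONE-Glo luminescence after 30 min at room temperature, following 16hr doxycycline induction at 37C, 5% CO2 of CHO cells with TET-inducible ROR and RORE-LUC reporter; decreased luminescence = reduced reporter activity.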
On the technique in general: qHTS replaces the single test concentration by a dilution series.

Where “and” joins values, the source holds several entries; their conditions need not be identical. Equal values may be shown once. Inconclusive results are not listed. Calls of active or inactive are those of the source. Unless noted, the call rests on the fitted dose curve; in most records, active means well fitted curve in the direction sought with a large enough effect; inconclusive means small, poorly fitted or top-dose-only effect, or another doubt; inactive means no such curve, though single readings can be large; an effect the other way counts as inactive or inconclusive.

Thyroid hormone receptor beta (Homo sapiens), sequence (P10828 whole entry, looked up): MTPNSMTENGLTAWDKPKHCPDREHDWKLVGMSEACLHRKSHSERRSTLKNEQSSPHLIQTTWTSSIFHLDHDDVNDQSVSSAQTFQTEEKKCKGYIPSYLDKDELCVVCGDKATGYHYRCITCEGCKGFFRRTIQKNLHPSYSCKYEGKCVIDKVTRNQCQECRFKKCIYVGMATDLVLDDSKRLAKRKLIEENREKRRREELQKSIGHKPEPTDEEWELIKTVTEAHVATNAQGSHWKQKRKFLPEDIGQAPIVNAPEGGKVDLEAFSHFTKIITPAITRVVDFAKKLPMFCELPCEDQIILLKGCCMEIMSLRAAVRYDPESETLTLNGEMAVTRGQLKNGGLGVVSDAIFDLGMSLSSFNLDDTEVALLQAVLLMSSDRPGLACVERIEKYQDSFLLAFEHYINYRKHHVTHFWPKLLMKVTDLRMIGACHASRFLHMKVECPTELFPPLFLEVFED
Nuclear receptor ROR-gamma (Homo sapiens), sequence (P51449 whole entry, looked up): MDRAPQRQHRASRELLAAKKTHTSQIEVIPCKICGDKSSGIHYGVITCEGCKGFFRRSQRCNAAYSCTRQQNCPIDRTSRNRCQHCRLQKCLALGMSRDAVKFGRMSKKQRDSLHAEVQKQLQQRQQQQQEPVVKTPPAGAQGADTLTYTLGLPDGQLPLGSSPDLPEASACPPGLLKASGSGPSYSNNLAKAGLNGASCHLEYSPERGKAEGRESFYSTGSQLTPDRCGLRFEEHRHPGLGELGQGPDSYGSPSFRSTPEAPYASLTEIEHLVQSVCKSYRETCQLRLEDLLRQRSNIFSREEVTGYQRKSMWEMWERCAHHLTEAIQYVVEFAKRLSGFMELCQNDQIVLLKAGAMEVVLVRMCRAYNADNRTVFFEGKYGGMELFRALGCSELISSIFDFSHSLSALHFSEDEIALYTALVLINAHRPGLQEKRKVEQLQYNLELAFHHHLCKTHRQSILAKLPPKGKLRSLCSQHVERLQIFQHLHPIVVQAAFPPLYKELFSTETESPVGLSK
Retinoic acid receptor RXR-alpha (Homo sapiens), sequence (P19793 whole entry, looked up): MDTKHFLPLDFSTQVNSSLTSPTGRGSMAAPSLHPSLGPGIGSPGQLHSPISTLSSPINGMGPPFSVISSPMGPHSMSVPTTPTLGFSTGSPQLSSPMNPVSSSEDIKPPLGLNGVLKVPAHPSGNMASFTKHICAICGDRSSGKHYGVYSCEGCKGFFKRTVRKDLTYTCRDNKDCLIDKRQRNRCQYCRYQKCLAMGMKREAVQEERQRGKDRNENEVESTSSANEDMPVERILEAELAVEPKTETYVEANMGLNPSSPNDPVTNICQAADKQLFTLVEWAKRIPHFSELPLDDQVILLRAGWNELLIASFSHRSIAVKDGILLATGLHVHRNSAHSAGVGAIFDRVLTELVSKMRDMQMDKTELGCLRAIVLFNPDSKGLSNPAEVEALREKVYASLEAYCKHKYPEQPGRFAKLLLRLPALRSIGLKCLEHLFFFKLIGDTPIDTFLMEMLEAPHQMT
Voltage-gated inwardly rectifying potassium channel KCNH2 (Homo sapiens), sequence (Q12809 whole entry, looked up): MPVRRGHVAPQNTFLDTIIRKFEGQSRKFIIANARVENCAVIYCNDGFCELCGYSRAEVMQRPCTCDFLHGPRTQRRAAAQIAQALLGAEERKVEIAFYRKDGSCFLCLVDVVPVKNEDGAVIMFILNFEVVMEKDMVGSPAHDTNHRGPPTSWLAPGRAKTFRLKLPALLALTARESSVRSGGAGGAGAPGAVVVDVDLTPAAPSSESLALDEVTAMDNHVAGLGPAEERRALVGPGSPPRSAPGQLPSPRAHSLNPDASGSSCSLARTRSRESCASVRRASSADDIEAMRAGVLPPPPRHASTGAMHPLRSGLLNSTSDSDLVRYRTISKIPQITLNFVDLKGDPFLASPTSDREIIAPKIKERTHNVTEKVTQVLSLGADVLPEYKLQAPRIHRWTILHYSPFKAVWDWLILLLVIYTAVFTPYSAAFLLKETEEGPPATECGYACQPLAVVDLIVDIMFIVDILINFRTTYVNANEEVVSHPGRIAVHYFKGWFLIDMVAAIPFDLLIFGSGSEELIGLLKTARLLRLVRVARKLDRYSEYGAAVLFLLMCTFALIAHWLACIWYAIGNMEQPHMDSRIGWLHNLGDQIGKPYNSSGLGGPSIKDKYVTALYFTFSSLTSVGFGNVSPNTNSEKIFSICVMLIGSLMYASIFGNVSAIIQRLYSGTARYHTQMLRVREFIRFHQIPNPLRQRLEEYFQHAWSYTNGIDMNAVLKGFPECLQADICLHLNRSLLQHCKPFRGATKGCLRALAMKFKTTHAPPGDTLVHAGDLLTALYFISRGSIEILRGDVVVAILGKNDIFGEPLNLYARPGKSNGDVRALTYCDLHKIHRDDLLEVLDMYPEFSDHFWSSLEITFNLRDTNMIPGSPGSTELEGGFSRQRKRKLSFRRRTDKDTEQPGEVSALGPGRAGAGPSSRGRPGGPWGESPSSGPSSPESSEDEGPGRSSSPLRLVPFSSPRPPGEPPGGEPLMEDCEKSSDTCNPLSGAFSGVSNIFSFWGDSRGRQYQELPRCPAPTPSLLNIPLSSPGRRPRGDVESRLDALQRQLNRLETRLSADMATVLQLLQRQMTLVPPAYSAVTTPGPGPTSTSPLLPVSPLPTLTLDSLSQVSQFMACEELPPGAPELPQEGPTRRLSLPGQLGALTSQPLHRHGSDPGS

Regarding `O=Cc1ccccc1`, the result in [1], in assay [2], in [3], in assay [4], in assay [5] and in [6] was inactive. For the same compound, the compound was classed as inactive in assay [7], in [8], in [9], in [10], in [11] and in [12]. In assay [14], the compound was classed as inactive. Moreover, the values for the max response in [13], in assay [15] and in assay [16] were 10.9%, -3.83% and 10.9% (inactive), respectively. Moreover, the activity change % (negative = inhibition) in assay [17] was 12% (inactive). For the same compound, the Potency entry in assay [18], in assay [19] and in [20] was “inactive” each time.
In the case of `COC(=O)c1ccccc1C(=O)OC`, the result in assay [1], in [2], in [3], in assay [4], in assay [5] and in assay [6] was inactive. Further, the compound was classed as inactive in [7], in assay [8], in [9], in assay [10], in assay [11] and in [12]. For the same compound, in assay [14], the compound was classed as inactive. In addition, the values for the max response in [13], in assay [15] and in [16] were -8.66%, -2.9% and 2.81% (inactive), respectively. The activity change % (negative = inhibition) in assay [17] is 0.995% (inactive) and 14.6% (inactive). Moreover, the Potency entry in assay [18], in [19] and in assay [20] was “inactive” each time.
As to `CCOc1cc(C=O)ccc1O`, the result in assay [1], in assay [2], in assay [3], in assay [4], in [5] and in assay [6] was inactive. The outcome in [7], in assay [8], in [9], in assay [10], in assay [11] and in assay [12] was inactive. In addition, the call in assay [14] was inactive. For the same compound, the max response in assay [13] is 11.5%; in assay [15], 0.367% and -12.6%; in assay [16], 1.38% (inactive) and 4.11% (inactive). Moreover, the activity change % (negative = inhibition) in assay [17] was 6.05% (inactive) and -14.6% (inactive). Further, the Potency entry in assay [18], in assay [19] and in assay [20] was “inactive” in each case.
